G9a inh – G9a (human) methyltransferase inhibition; Q96KQ7; G9a H3K9 monomethylation, AlphaScreen, 2 h; Potency, µM (top dose mostly 102 µM), for inactives: at the top dose activity, negative = inhibition, most hits filed as inhibitors; 350,000 compounds, 8.8% hits; AID 504332; also: % is scaled to controls: 0 for no effect and ±100 for the full control effect; nearly all actives have a fitted effect of over 75% in size
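Methyltransferase reactions run at room temperature for 2 h (20 nM enzyme, 500 nM biotin-H3K9 peptide, 20 uM SAM) after a 15 min compound preincubation; product detected by AlphaScreen beads and anti-H3K9me1 antibody.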
PLK1 PBD block – blocks phosphopeptide binding to human PLK1 polo-box domain; P53350; Plk1 PBD binding of FITC phosphopeptide, fluorescence polarization; Potency, µM, for inactives: max response, negative = inhibition, usual class: inhibitors; 360,000 compounds, 2.8% hits; AID 720504; also: series mostly up to about 57 µM; % is scaled to controls: 0 for no effect and ±100 for the full control effect; nearly all actives have a fitted effect of over 65% in size
Target sequence (P53350 whole entry, looked up, the tested form may be a part): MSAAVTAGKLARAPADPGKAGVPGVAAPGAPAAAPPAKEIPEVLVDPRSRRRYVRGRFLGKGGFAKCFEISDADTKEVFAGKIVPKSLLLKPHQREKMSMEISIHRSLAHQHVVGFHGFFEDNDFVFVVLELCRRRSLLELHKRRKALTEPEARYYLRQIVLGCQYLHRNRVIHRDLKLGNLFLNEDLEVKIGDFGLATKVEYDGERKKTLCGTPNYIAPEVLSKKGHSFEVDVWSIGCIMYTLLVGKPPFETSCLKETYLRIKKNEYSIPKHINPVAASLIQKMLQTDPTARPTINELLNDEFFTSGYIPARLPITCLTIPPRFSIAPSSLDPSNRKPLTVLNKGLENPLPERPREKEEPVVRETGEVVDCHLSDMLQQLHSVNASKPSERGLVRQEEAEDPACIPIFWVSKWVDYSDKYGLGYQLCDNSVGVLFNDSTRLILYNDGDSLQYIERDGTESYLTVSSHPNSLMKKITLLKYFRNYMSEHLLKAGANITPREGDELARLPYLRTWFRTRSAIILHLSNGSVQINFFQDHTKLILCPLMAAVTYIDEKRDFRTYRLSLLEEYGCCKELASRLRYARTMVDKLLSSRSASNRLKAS
HP1b binding inh – inhibitors of HP1-beta chromodomain binding to methylated histone tails | AlphaScreen HP1-beta / biotin-H3K9me3 peptide binding | Potency, µM (series often up to 114 µM), without a hit: top-dose activity change, negative = inhibition, usual class: inhibitors | 390,000 compounds, 0.56% hits | AID 540317; also: nearly all actives have a fitted effect of over 70% in size
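Compound inhibition of the preformed complex between 50 nM HP1-beta and 50 nM biotinylated H3K9me3 peptide was read by AlphaScreen. Buffer was PBS pH 7.4 with 0.01% Tween-20. Incubations ran 30 min at room temperature, with 10 ug/mL donor/acceptor beads.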
BAZ2B block – inhibitors of human BAZ2B bromodomain. Q9UIF8. AlphaScreen BAZ2B-H3K14Ac peptide displacement. Potency, µM (titrated, usually from 114 µM), without a hit: at the highest dose activity change, negative = inhibition, most hits filed as inhibitors. 360,000 compounds, 4.4% hits; also: % is scaled to controls: 0 for no effect and ±100 for the full control effect; nearly all actives have a fitted effect of over 60% in size
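Multi-concentration screen (max 110 uM) measuring displacement of acetylated histone H3 peptide from BAZ2B by AlphaScreen, using 50 nM protein, 50 nM peptide and 10 ug/mL streptavidin donor plus Ni-chelate acceptor beads.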
Sfp PPTase inh – Sfp phosphopantetheinyl transferase inhibition | Q9F4F7 | Biochemical Sfp PPTase activity, qHTS | 310,000 compounds, 3.5% hits | Potency, µM, for inactives: largest response in the series, negative = inhibition, hits mostly inhibitors;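 also: the enzyme is Sfp with the accession as filed and its product quenches rhodamine fluorescence; 0% = enzyme reaction without inhibitor and -100% = no enzyme wells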
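Buffer: 50 mM Hepes-Na pH 7.6, 10 mM MgCl2, 0.01% Nonidet P-40, 0.01% BSA. Enzyme 15 nM, pre-exposed to compound 15 min; substrates then added and fluorescence change tracked over 30 min.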
JMJD2A Tudor inh – blocks the human JMJD2A Tudor domain | O75164 | AlphaScreen JMJD2A-Tudor / H3K4me3 peptide binding | Potency, µM (highest dose often 114 µM), inactives show at the highest dose activity change, negative = inhibition, hits mostly inhibitors | 390,000 compounds, 4.4% hits; also: % is scaled to controls: 0 for no effect and ±100 for the full control effect; nearly all actives have a fitted effect of over 50% in size
An asterisk follows results filed as active; ? = inconclusive; . = no result shown; ! = not confirmed by another sample; [ ] = dose if it differs, or a comment. Sampled rows, rich in hits. Any-hit rate of the full collection: about 12%. Calls follow the shape of the dose curve; as a rule, active = well fitted curve in the direction sought with a large enough effect; inconclusive = small, poorly fitted or top-dose-only effect, or another doubt; inactive = no such curve, though single readings can be large; an effect the other way counts as inactive or inconclusive. Potency is read from the fitted curve at half-maximal effect.

SMILES	G9a inh	PLK1 PBD block	HP1b binding inh	BAZ2B block	Sfp PPTase inh	JMJD2A Tudor inh
COCCNC(=S)N(CCc1c(C)[nH]c2ccc(OC)cc12)Cc1ccco1	50µM*	3%	?	?	7%	?
COC(=O)c1cnc(N2CCN(c3ccc(OC)cc3)CC2)c2ccccc12	13µM*	.	-13%[57 µM]	22µM*	.	25µM*
Cc1cccc(N2CCN(S(=O)(=O)c3c(C)[nH]c(=O)[nH]c3=O)CC2)c1C	40µM*!	-11%	10%	-2%	-12%	-14%
Oc1c(C(c2ccccn2)N2CCC(Cc3ccccc3)CC2)cc(Cl)c2cccnc12 (stereo not given)	3.5µM*	?	?	50µM*	?	50µM*
FC(F)(F)c1ccccc1/C=N/N1CCN(Cc2ccccc2)CC1	7.1µM*	1%	-23%	40µM*	-18%	45µM*
COc1ccc(C(=O)NC(CCSC)C(=O)N2CCCCCC2)cc1 (stereo not given)	14%	0%	43%	-2%	7%	-5%
Cc1ccc(NC(=O)CSc2ncn[nH]2)cc1	-7%	-7%	26%	-4%	2%	3%[57.1 µM]
COc1ccc(S(=O)(=O)N2CCCOC2CNC(=O)C(=O)NCCc2ccco2)cc1C (stereo not given)	-16%	1%	29%	-34%	12%	-23%
O=[N+]([O-])c1cc(S(=O)(=O)N2CCCCC2)ccc1NCCCN1CCOCC1	-8%	-3%	8%	?	9%	-18%
Cc1cc(C)n(-c2ccc(S(=O)(=O)N3CCOCC3)cc2[N+](=O)[O-])n1	-6%	-7%	-6%	20%	13%	-10%
COCC(=O)NNS(=O)(=O)c1ccccc1[N+](=O)[O-]	18µM*	-12%	29%	-8%	3%	-15%
CC12CCC(O)CC1=CCC1C2CCC2(C)C1CCC21CCC(=O)O1 (stereo not given)	15%[59 µM]	0%	1%	10%	0%	-13%
Cc1ccc(S(=O)(=O)NCC(=O)OCC(=O)Nc2ccc3c(c2)OCCO3)cc1	4%[2.33 µM]	-3%	21%	2%	.	-16%
COc1ccccc1CN1CCCC2(CCNCC2)C1	0%[12.7 µM]	.	.	.	0%	.
COc1ccc(-n2c(=O)cnc3cnc(OC)nc32)cc1	4%[0.501 µM]	.	.	.	29%	.
O=C(/C=C/c1ccc(F)cc1)Nc1cccc(S(=O)(=O)N2CCOCC2)c1	.	-1%	40%	.	.	-10%
CCOC(=O)c1c(C)sc(-c2c(-c3cc(C)ccc3C)[nH]c3c2c(=O)n(C)c(=O)n3C)c1O	?	.	5%	79µM*	.	?
CCOC(=O)CSc1nn(C)c(=S)s1	-11%[59 µM]	?	-7%	-3%	-1%	-35%
COc1ccccc1N1CCN(C(c2ccc(Cl)cc2)c2nnnn2C(C)(C)C)CC1 (stereo not given)	8%[59 µM]	-9%	-5%	-38%	4%	?
COc1ccc(NC(=O)c2cc3cccc(OC)c3oc2=Nc2ccc(C(=O)O)cc2)cc1OC	40µM*	-13%	17%	-32%	7%	-19%
Cc1ccc(-c2nc(CS(=O)CC(=O)NC3CCC(C)CC3)c(C)o2)cc1 (stereo not given)	50µM*	?	3%	-25%	?	-24%
CCCCNC1=CC(=O)C(=O)c2ccccc21	-1%	-17%	0%	-37%	12%	-20%
CCOC(=O)c1c(NC(=O)c2cc(CC)on2)sc(C)c1C	7.1µM*	.	?	1%	.	-2%
Cc1cc(NC(=O)CSc2nc(=O)n(CCCN(C)C)c3c2CCCC3)no1	?	0%	37%	10%	.	1%
CN(C)S(=O)(=O)c1ccc(SCC(=O)Nc2ccc3c(c2)OCCO3)nc1	40µM*	-21%	9%	13%	.	-20%
SMILES	G9a inh	PLK1 PBD block	HP1b binding inh	BAZ2B block	Sfp PPTase inh	JMJD2A Tudor inh
O=C(CC1C(=O)NCCN1Cc1cccc(F)c1)NCCCCCN1CCOCC1 (stereo not given)	71µM*	-7%	31%	-11%	3%	-7%
CC(=O)c1ccc(OCCOc2ccc([N+](=O)[O-])cc2)cc1	5%	-15%	16%	-19%	0%	-12%
CC1=C(C#N)C(c2cccnc2)C2=C(CCCC2=O)N1 (stereo not given)	-11%[59 µM]	?	6%	0%	6%	2%[11.4 µM]
CCOC(=O)c1c(N)sc(C(=O)OC)c1C	.	30µM*	-12%	-35%	56µM*	-14%
S=c1[nH]ccc2ccccc12	.	?	28%	.	.	-17%
COc1ccc(OC)c2sc(N(Cc3cccnc3)C(=O)c3ccco3)nc12	-6%[59 µM]	.	12%	?	.	-22%
COC(=O)[C@@]12C[C@@H](CC(=O)NCc3cccc4ccccc34)C(=O)N(Cc3ccco3)C1=CCC(C)(C)C2	.	-6%	.	.	.	.
CCOC(=O)c1c(NC(C)=O)sc2c1CCN(Cc1ccccc1)C2	.	-1%	23%	-3%	1%	-25%
Cc1cccc(C)c1NC1=C(Cl)C(=O)OC1OC(=O)c1ccccc1 (stereo not given)	-6%	-30%	56%	.	?	-13%[57.1 µM]
O=C(CN1CCCN(S(=O)(=O)c2ccc(Br)cc2)CC1)Nc1cccc(C(F)(F)F)c1	?	.	42%	-16%	.	-13%
CCN(CC)C(=O)Cn1cc(C(=O)C(=O)Nc2ccc3c(c2)OCO3)c2ccccc21	.	-13%	.	.	.	.
CC1(C)Cc2c(c(N3CCOCC3)nc3snc(Br)c23)CO1	?	-15%	37%	-6%	45µM*	?
COc1cccc(CNC(=O)C(=O)NCC(c2ccc3c(c2)OCO3)N2CCOCC2)c1 (stereo not given)	5%[59 µM]	.	14%[57 µM]	5%	.	-25%
O=C(O)c1ccc(S(=O)(=O)c2ccc(Sc3ccc(C(=O)O)c(C(=O)O)c3)cc2)cc1	45µM*	-22%	16%	50µM*	4%	-14%
COc1ccc2c(c1)CCc1cnoc1-2	.	-3%	49%	.	.	10%
COc1cc(/C=N/N=C(N)N)ccc1OCc1ccc(Cl)cc1	?	-8%	-6%	-28%	16µM*	?
Fc1ccc(CSc2nnc(-c3cnccn3)n2Cc2ccco2)cc1	-27%[12.7 µM]	-4%	6%	-33%	-16%	-29%
CC(C)Cc1nn2c(=O)cc(COC(=O)c3cccc(NC(=O)CCc4ccccc4)c3)nc2s1	-12%[12.7 µM]	.	41%	-12%	.	-6%
CCN1/C(=C2\OC(=S)N(C)C2=O)C=Cc2ccccc21	3%	42%	15%	.	-13%	-12%
COC(=O)C1(C)NC(c2ccc(O)cc2)C2C(=O)N(c3ccc(C)cc3)C(=O)C21 (stereo not given)	10%	-5%	29%	-34%	12%	-10%

Screens: PubChem, National Center for Advancing Translational Sciences (NCATS)
